Data taken from PubChem BioAssay (NCI).
About 83,000 compounds went through this panel and 20% of them were active in at least one assay; those are over-represented in the sample as a whole.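 In brief: 96-well plates, 48 h treatment, single concentration, percent growth endpoint.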 Active and inactive are the calls of the source. The calls were made as follows: active = growth percent below 10; inactive = the rest.

Assays:
Assay in all cases: NCI-60 one-dose screen, 48 h (100 = growth as untreated, 0 = no growth, -100 = all killed)
Conditions in all cases: 10 µM unless noted
[1] = test system: NCI-H23 lung
[2] = test system: NCI-H226 lung
[3] = test system: NCI-H322M lung
[4] = test system: HOP-62 NSCLC
[5] = test system: NCI-H460 lung
[6] = test system: HOP-92 NSCLC
[7] = test system: NCI-H522 lung
[8] = test system: A549/ATCC NSCLC
[9] = test system: 786-0 renal
[10] = test system: COLO 205 colon
[11] = test system: DU-145 prostate
[12] = test system: K-562 leukemia
[13] = test system: MALME-3M melanoma
[14] = test system: MDA-MB-231 breast
[15] = test system: RXF 393 renal
[16] = test system: SF-268 CNS
[17] = test system: SF-295 CNS
[18] = test system: SF-539 CNS
[19] = test system: UACC-257 melanoma
[20] = test system: M14 melanoma

Measured: growth

COC(=O)c1cncc(C(=O)Nc2ccc(-n3cnc4ccccc43)cc2)c1
inactive: [1] 102% | [2] 89.6% | [3] 95.6% | [4] 94.8% | [5] 96.9% | [6] 86.7% | [7] 84% | [8] 94.4% | [9] 105% | [10] 106% | [11] 105% | [12] 94.5% | [13] 124% | [14] 94% | [15] 100% | [16] 91.9% | [17] 100% | [18] 95.9% | [19] 104% | [20] 102%

O=C(Nc1ccc2ncnc(Nc3cccc(C(F)(F)F)c3)c2c1)c1cccs1
inactive: [1] 30.2% | [2] 67.6% | [3] 40.7% | [4] 58.4% | [5] 22.5% | [6] 67.6% | [7] 33.8% | [8] 32.4% | [9] 57% | [10] 24.1% | [11] 39.6% | [12] 26.3% | [13] 106% | [14] 54.3% | [15] 66.2% | [16] 51.4% | [17] 44% | [18] 87.7% | [19] 103% | [20] 49.5%

COc1ccc2oc(=O)cc(-c3c(C#N)c(N)n4nc(N)c(C#N)c4c3C#N)c2c1
inactive: [1] 102% | [2] 95.4% | [3] 96.8% | [4] 90.9% | [5] 101% | [6] 97.3% | [7] 80.1% | [8] 95% | [9] 103% | [10] 108% | [11] 106% | [12] 86.4% | [13] 77.4% | [14] 104% | [15] 100% | [16] 89.9% | [17] 103% | [18] 98.2% | [19] 107% | [20] 111%

COc1cc(C(C)c2ccc3c(ccn3C)c2)cc(OC)c1OC (stereo not given)
active: [5] 2.89% | [10] -56.6% | [11] -15.3% | [12] 6.54% | [18] -6.4%
inactive: [1] 29.3% | [2] 67.2% | [3] 42.8% | [4] 29.4% | [6] 48.2% | [7] 11.3% | [8] 16.3% | [9] 22.6% | [13] 68% | [14] 28.1% | [15] 53.1% | [16] 31.4% | [17] 15.5% | [19] 61% | [20] 11.3%

Cc1c(Br)cccc1NC(=O)c1sc2nc3c(cc2c1N)CN(Cc1ccccc1)CC3
active: [4] -2.37% | [5] 6.71% | [7] -0.487% | [10] -4.67% | [12] 7.49% | [15] 6.25% | [18] -4.32% | [20] 0.627%
inactive: [1] 40.7% | [2] 23.7% | [3] 41.2% | [6] 30.2% | [8] 21.4% | [9] 35.1% | [11] 17.8% | [13] 32.8% | [14] 22.7% | [16] 31.7% | [17] 18.8% | [19] 67.7%

COc1cccc(NC(=O)Nc2ccc(Oc3ncnc4[nH]c(C)c(C)c34)cc2)c1
inactive: [1] 70.7% | [2] 105% | [3] 105% | [4] 97.5% | [5] 61.3% | [6] 110% | [7] 57.8% | [8] 79.7% | [9] 109% | [10] 102% | [11] 91.9% | [12] 83.7% | [13] 114% | [14] 97.1% | [15] 109% | [16] 81.3% | [17] 91.7% | [18] 64.6% | [19] 97.7% | [20] 100%

CC1(C)CC[C@]2(c3nnc(-c4ccncc4)o3)CC[C@]3(C)C(=CC[C@@H]4[C@@]5(C)CCC(=O)C(C)(C)[C@@H]5CC[C@]43C)[C@@H]2C1
inactive: [1] 85.6% | [2] 64.9% | [3] 91.3% | [4] 87.6% | [5] 77.9% | [6] 92.2% | [7] 71.2% | [8] 73.7% | [9] 85% | [10] 85% | [11] 91.2% | [12] 62.1% | [13] 86.1% | [14] 87% | [15] 101% | [16] 81.5% | [17] 79.7% | [18] 90.7% | [19] 78.4% | [20] 84.3%

CSc1nc(-c2cccs2)c2c(N)[nH]nc2n1
inactive: [1] 93.1% | [2] 104% | [3] 92.8% | [4] 87.9% | [5] 113% | [6] 110% | [7] 83.3% | [8] 98.5% | [9] 91.4% | [10] 112% | [11] 107% | [12] 88.4% | [13] 121% | [14] 97.9% | [15] 114% | [16] 105% | [17] 102% | [18] 93% | [19] 114% | [20] 126%

COc1ccc(N(C)c2nc(Cl)nc3ccn(C)c23)cc1
active: [5] 2.4% | [6] 5.65% | [7] -36% | [10] -71.1% | [11] 2.61% | [12] 7.28% | [14] 0.175% | [18] -32% | [20] -0.998%
inactive: [1] 27% | [2] 30.3% | [3] 49% | [4] 17.7% | [8] 10.7% | [9] 12.6% | [13] 84.8% | [15] 48.3% | [16] 24.3% | [17] 15.5% | [19] 49.6%

CCCCC(=O)Nc1c(C(=O)Nc2ccccc2)sc2nc3c(cc12)C(OC(=O)CCCC)CCC3 (stereo not given)
inactive: [1] 95.6% | [2] 92.6% | [3] 113% | [4] 101% | [5] 85.9% | [6] 84.4% | [7] 77% | [8] 105% | [9] 84.1% | [10] 90.3% | [11] 87.9% | [12] 85.3% | [13] 105% | [14] 87.9% | [15] 95.2% | [16] 85.7% | [17] 101% | [18] 94.7% | [19] 110% | [20] 97.5%

CCOC(=O)/C(=C/c1c(-c2ccccc2)[nH]c2ccccc12)C(=O)c1ccc(Cl)cc1
inactive: [1] 55% | [2] 71.3% | [3] 78.6% | [4] 48% | [5] 33.1% | [6] 13.5% | [7] 19.8% | [8] 39.6% | [9] 26.5% | [10] 63.2% | [11] 65.9% | [13] 92.8% | [14] 63% | [15] 54.3% | [16] 56.1% | [18] 81.5% | [19] 77.2% | [20] 39.5%
active: [12] 5.66% | [17] -15.3%

COc1cc2nc3c(=O)n(-c4ccc(C#N)cc4)cnn3c(=O)c2cc1OC
inactive: [1] 98.3% | [2] 95.1% | [3] 93.3% | [4] 102% | [5] 104% | [6] 103% | [7] 82.1% | [8] 106% | [9] 103% | [10] 94.3% | [11] 103% | [12] 106% | [13] 87.5% | [14] 103% | [15] 100% | [16] 88.5% | [17] 99.8% | [18] 94.9% | [19] 110% | [20] 94.1%

CNc1cccc2c1C(=O)c1cccc(N)c1C2=O
active: [10] 7.33%
inactive: [1] 76.3% | [2] 82.4% | [3] 75.3% | [4] 89.3% | [5] 52.4% | [6] 20.5% | [7] 62.3% | [8] 59.8% | [9] 38% | [11] 40.1% | [12] 26.2% | [13] 87.4% | [14] 85.9% | [15] 60.9% | [16] 56.1% | [17] 88.5% | [18] 85.7% | [19] 80.5% | [20] 11.3%

O=[N+]([O-])c1ccc(N=Nc2c(O)c(N=Nc3cc([N+](=O)[O-])cc([N+](=O)[O-])c3O)cc(N=Nc3cc(S(=O)(=O)O)cc4cc(S(=O)(=O)O)cc(O)c34)c2O)cc1
inactive: [1] 96.4% | [2] 113% | [3] 89.3% | [4] 98.6% | [5] 105% | [6] 101% | [7] 86.6% | [8] 102% | [9] 103% | [10] 108% | [11] 108% | [12] 77.7% | [13] 101% | [14] 102% | [15] 112% | [16] 101% | [17] 106% | [18] 102% | [19] 105% | [20] 92.4%

CC1CCN(CCCCCOc2ccc3oc4ccccc4c(=O)c3c2)CC1
inactive: [1] 75.6% | [2] 90.6% | [3] 78.7% | [4] 98.6% | [5] 81.8% | [6] 83.7% | [7] 76.2% | [8] 73.5% | [9] 75.7% | [10] 58.5% | [11] 83.9% | [12] 33.7% | [13] 44.4% | [14] 76.5% | [15] 69.1% | [16] 79.3% | [17] 89.8% | [18] 77.8% | [20] 41%
active: [19] 9.5%
